Source: PubChem BioAssay (EPA / NIEHS)
The source made the active and inactive calls. How the source made its calls: active means hit-call score of the fitted dose curve at least 0.9, where 1 is the maximum; inactive means score below 0.9.

Columns and labels:
[1] = biological target: Transcription factor E2F1 (Homo sapiens) (UniProt Q01094); assay: ATG_E2F_CIS: Attagene CIS-FACTORIAL HepG2 Assay for human E2F Transcription Factor 1 (AID 2282935); conditions: HepG2 Attagene cis-reporter, E2F reporter RNA transcripts; actives raise or lower the signal
Summary of the method: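 First, HepG2 cells were transfected with reporter transcription units. Next, they were dosed for 24 h. Then RNA was isolated, converted to cDNA, PCR-amplified, FAM-labeled, HpaI-digested and analyzed by capillary electrophoresis.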

[2] = ATG_E_Box_CIS: Attagene CIS-FACTORIAL HepG2 Assay for human Enhancer Box (E-box) (AID 2282936); conditions: HepG2 E-box cis-reporter transcription, actives raise or lower the signal
Summary of the method: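 Endogenous transcription factor activity was sensed in human HepG2 liver cells through transfected cis-promoter reporter units. After 24 h of dosing, total RNA was reverse-transcribed and reporter cDNA resolved by capillary electrophoresis.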

[3] = ATG_M_61_CIS: Attagene CIS-FACTORIAL HepG2 Assay for M61 Transcription Factor (Internal Marker) (AID 2282937); conditions: HepG2 Attagene CIS-FACTORIAL M61 internal marker reporter; actives raise or lower the signal
Summary of the method: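 Readout is reporter mRNA by RT-PCR, fluorescent primer extension and capillary electrophoresis, with gain or loss fitted relative to DMSO. Transfected HepG2 cells carrying endogenous-TF-driven cis reporters were exposed to chemicals for 24 hours.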

[4] = ATG_EGR_CIS: Attagene CIS-FACTORIAL HepG2 Assay for human Early Growth Response 1 (EGR1) (AID 2282938); conditions: HepG2 Attagene CIS-FACTORIAL EGR reporter mRNA; actives raise or lower the signal
Summary of the method: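 After 24 h compound exposure, RNA from reporter-transfected HepG2 cells was reverse-transcribed, PCR-amplified, fluorescently labelled and resolved by capillary electrophoresis. EGR1 reporter transcript changes, up or down, were fitted against DMSO, reflecting endogenous transcription-factor activity.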

[5] = ATG_M_19_CIS: Attagene CIS-FACTORIAL HepG2 Assay for M19 Transcription Factor (Internal Marker) (AID 2282939); conditions: HepG2 Attagene CIS-FACTORIAL M19 internal marker reporter; actives raise or lower the signal
Summary of the method: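 Readout: fluorescent reporter-transcript fragments by capillary electrophoresis after RT-PCR. Human HepG2 liver cells carried transfected MRTU constructs reporting endogenous transcription-factor activity; exposure 24 h. Gain or loss of signal fitted relative to DMSO.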

[6] = ATG_ERE_CIS: Attagene CIS-FACTORIAL HepG2 Assay for Estrogen Response Element (ERE) (AID 2282940); conditions: HepG2 ERE cis-reporter, Attagene RNA transcript; actives raise or lower the signal
Summary of the method: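 Readout: reporter mRNA induction by RT-PCR, FAM-labelled primer extension, HpaI digestion and capillary electrophoresis, 24 h after dosing transfected HepG2 cells. Endogenous transcription factors act on cis-element-regulated reporters. Gain or loss fitted against DMSO.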

[7] = ATG_Ets_CIS: Attagene CIS-FACTORIAL HepG2 Assay for human Erythroblast Transformation Specific (ETS) (AID 2282941); conditions: HepG2 ETS cis-reporter transcription, actives raise or lower the signal
Summary of the method: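 Multiplexed reporter transcript profiling: HepG2, 24 h treatment, total RNA to cDNA, PCR, 6-FAM labelling, HpaI cut, capillary electrophoresis. Gain- or loss-of-signal fitted against DMSO.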

[8] = biological target: Hepatocyte nuclear factor 3-beta (Homo sapiens) (UniProt Q9Y261); assay: ATG_FoxA2_CIS: Attagene CIS-FACTORIAL HepG2 Assay for human Forkhead box A2 (FOXA2) (AID 2282942); conditions: HepG2 cis-reporter transcription factor activity, 24 h; actives raise or lower the signal
Summary of the method: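 Endogenous transcription factor activity is captured via cis-element-driven reporter transcripts in transfected HepG2. Total RNA taken at 24 h post-dosing; labelled RT-PCR products resolved by capillary electrophoresis. Gain or loss fitted versus DMSO.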

[9] = ATG_FoxO_CIS: Attagene CIS-FACTORIAL HepG2 Assay for human Forkhead box O (FoxO) (AID 2282943); conditions: HepG2 Attagene cis-reporter, FoxO element, mRNA; actives raise or lower the signal
Summary of the method: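 HepG2 cells transiently transfected with cis-promoter-driven multiple reporter transcription units; 24 h after chemical dosing, reporter mRNA quantified by RT-PCR, fluorescent primer extension, HpaI digestion and capillary electrophoresis. Bidirectional fitting versus DMSO baseline.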

[10] = ATG_GATA_CIS: Attagene CIS-FACTORIAL HepG2 Assay for human GATA Binding Protein (AID 2282944); conditions: HepG2 GATA cis-element reporter, Attagene multiplex mRNA; actives raise or lower the signal
Summary of the method: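 Read-out: fluorescent reporter mRNA fragments resolved by capillary electrophoresis after RT-PCR. Human liver HepG2 cells carried transiently transfected cis-regulated reporter constructs; chemicals incubated 24 h; gain or loss of signal fitted relative to DMSO.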

[11] = ATG_GLI_CIS: Attagene CIS-FACTORIAL HepG2 Assay for human Zinc Finger Protein GLI1 (AID 2282945); conditions: HepG2, Attagene cis-factorial reporter mRNA, GLI element; actives raise or lower the signal
Summary of the method: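 HepG2 cells transiently transfected with cis-promoter multiplexed reporter units report endogenous transcription factor activity. After 24 h chemical exposure, reporter mRNA was quantified by RT-PCR, 6-FAM labelling, HpaI digestion and capillary electrophoresis, with bidirectional fitting against DMSO.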

[12] = ATG_GRE_CIS: Attagene CIS-FACTORIAL HepG2 Assay for human Glucocorticoid Response Elements (GRE) (AID 2282947); conditions: HepG2 GRE cis-reporter, Attagene multiplex mRNA; actives raise or lower the signal
Summary of the method: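 Cells (HepG2) bearing transfected cis-promoter reporter transcription units were treated with chemical for 24 hours. Reporter mRNA was measured via RT-PCR with capillary electrophoresis, and activity was fitted in both directions relative to DMSO.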

[13] = ATG_ISRE_CIS: Attagene CIS-FACTORIAL HepG2 Assay for human Interferon Regulatory Factor 1 (IRF1) binding to an Interferon-Stimulated Response Element (ISRE) (AID 2282948); conditions: HepG2 ISRE cis-reporter (Attagene), mRNA transcription readout; actives raise or lower the signal
Summary of the method: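 Signal reflects induction or loss of ISRE-linked reporter mRNA in transiently transfected HepG2 cells after a 24 h treatment, detected by fluorescent RT-PCR fragments on capillary electrophoresis and normalised to DMSO.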

[14] = ATG_M_32_CIS: Attagene CIS-FACTORIAL HepG2 Assay for M32 Transcription Factor (Internal Marker) (AID 2282949); conditions: HepG2 Attagene cis-factorial M32 reporter, mRNA; actives raise or lower the signal;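 further: background control marker of the multiplexed CIS panel rather than a real target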
Summary of the method: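 HepG2 transfectants (cis-regulated reporter transcription units) dosed 24 h. Reporter mRNA by RT-PCR plus CE, analysed as gain or loss relative to DMSO.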

[15] = ATG_M_06_CIS: Attagene CIS-FACTORIAL HepG2 Assay for M06 Transcription Factor (Internal Marker) (AID 2282950); conditions: HepG2 Attagene CIS-FACTORIAL M06 internal marker reporter; actives raise or lower the signal
Summary of the method: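 Terse: HepG2, transient MRTU transfection (FuGene 6), 24 h dosing; total RNA, oligo(dT) RT, PCR, FAM label, HpaI cut, capillary electrophoresis; bidirectional fit vs DMSO baseline; background-control endpoint.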

[16] = biological target: Hypoxia-inducible factor 1-alpha (Homo sapiens) (UniProt Q16665); assay: ATG_HIF1a_CIS: Attagene CIS-FACTORIAL HepG2 Assay for human Hypoxia Inducible Factor 1 (HIF1A) (AID 2282951); conditions: HepG2 Attagene cis-factorial HIF1a reporter transcription; actives raise or lower the signal
Summary of the method: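 Activity is fitted in both directions relative to DMSO. Reporter transcripts are read by RT-PCR, fluorescent primer extension and capillary electrophoresis after 24 h chemical treatment. The cells are HepG2 carrying transiently transfected cis-element-driven reporter units responding to endogenous factors.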

[17] = biological target: Hepatocyte nuclear factor 6 (Homo sapiens) (UniProt Q9UBC0); assay: ATG_HNF6_CIS: Attagene CIS-FACTORIAL HepG2 Assay for human Hepatocyte Nuclear Factor 6 (HNF6) (AID 2282952); conditions: HepG2 Attagene cis-factorial HNF6 reporter transcription; actives raise or lower the signal
Summary of the method: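 Activity values derive from bidirectional fitting against DMSO of reporter mRNA levels, measured by capillary electrophoresis of labelled RT-PCR products from HepG2 cells exposed 24 h.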

[18] = ATG_MRE_CIS: Attagene CIS-FACTORIAL HepG2 Assay for human Metal Responsive Element (MRE) (AID 2282954); conditions: HepG2 MRE cis-reporter transcription, Attagene multiplex; actives raise or lower the signal
Summary of the method: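 Cells were transfected with cis-promoter reporter transcription units, then dosed for 24 h. RNA was reverse-transcribed, amplified, fluorescently labelled and resolved by capillary electrophoresis, and activity was fitted in both directions relative to DMSO.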

[19] = biological target: Heat shock factor protein 1 (Homo sapiens) (UniProt Q00613); assay: ATG_HSE_CIS: Attagene CIS-FACTORIAL HepG2 Assay for human Heat Shock Transcription Factor 1 (HSE) (AID 2282953); conditions: HepG2 HSE cis-reporter, Attagene RNA transcription; actives raise or lower the signal
Summary of the method: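 Read-out: fluorescence of reporter-specific RT-PCR fragments separated by capillary electrophoresis. HepG2 carrying transfected cis-element reporter units; 24 h dosing; activity fitted in both directions relative to DMSO baseline.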

[20] = biological target: Bile acid receptor (Homo sapiens) (UniProt Q96RI1); assay: ATG_IR1_CIS: Attagene CIS-FACTORIAL HepG2 Assay for human Nuclear Receptor Subfamily 1 Group H Member 4 (NR1H4), IR1 submotif (AID 2282946); conditions: IR1 reporter transcription, actives raise or lower the signal
Summary of the method: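 Readout: reporter transcript levels by RT-PCR with fluorescent capillary electrophoresis, from HepG2 cells transiently transfected with multiplexed cis-regulated reporters and dosed 24 h. Gain- or loss-of-signal fitted versus DMSO negative control.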

Measured: outcome

Chain of Hepatocyte nuclear factor 6 (Homo sapiens) (Q9UBC0 whole entry, looked up): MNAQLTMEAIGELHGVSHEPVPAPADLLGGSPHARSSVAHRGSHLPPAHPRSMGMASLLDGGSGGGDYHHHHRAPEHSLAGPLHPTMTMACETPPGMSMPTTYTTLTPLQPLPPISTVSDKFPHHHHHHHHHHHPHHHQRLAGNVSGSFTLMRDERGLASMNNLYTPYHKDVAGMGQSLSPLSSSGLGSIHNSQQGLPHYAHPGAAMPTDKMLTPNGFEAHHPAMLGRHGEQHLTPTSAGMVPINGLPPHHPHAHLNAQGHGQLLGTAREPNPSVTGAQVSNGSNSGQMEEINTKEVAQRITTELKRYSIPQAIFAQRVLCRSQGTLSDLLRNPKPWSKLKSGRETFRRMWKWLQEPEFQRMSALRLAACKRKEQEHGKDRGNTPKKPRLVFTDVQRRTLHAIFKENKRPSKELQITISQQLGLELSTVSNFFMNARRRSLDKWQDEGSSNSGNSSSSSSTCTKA
Chain of Transcription factor E2F1 (Homo sapiens) (Q01094 whole entry, looked up): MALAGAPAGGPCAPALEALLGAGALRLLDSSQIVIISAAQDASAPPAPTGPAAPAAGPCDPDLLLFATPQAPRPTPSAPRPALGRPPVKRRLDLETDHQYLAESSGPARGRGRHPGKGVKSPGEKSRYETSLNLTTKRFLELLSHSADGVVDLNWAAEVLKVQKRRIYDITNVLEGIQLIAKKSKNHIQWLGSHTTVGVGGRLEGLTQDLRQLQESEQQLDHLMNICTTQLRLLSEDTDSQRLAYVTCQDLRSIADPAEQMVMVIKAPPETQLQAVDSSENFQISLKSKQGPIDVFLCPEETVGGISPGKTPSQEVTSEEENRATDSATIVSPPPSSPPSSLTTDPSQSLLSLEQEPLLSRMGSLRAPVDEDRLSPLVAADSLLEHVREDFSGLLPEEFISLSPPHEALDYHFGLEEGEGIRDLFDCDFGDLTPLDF
Chain of Hepatocyte nuclear factor 3-beta (Homo sapiens) (Q9Y261 whole entry, looked up): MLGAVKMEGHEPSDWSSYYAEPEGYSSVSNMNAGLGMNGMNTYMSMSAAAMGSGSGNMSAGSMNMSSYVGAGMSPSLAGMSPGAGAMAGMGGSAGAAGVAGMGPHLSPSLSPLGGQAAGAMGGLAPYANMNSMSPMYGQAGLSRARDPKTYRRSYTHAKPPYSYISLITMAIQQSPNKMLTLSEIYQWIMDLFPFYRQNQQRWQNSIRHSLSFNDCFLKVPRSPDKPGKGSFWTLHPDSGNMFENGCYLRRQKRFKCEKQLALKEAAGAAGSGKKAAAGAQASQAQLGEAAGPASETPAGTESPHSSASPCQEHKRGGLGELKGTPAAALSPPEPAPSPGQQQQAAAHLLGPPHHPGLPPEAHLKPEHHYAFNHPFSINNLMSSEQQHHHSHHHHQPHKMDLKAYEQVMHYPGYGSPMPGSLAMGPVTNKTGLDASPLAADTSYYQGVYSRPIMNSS
Chain of Hypoxia-inducible factor 1-alpha (Homo sapiens) (Q16665 whole entry, looked up): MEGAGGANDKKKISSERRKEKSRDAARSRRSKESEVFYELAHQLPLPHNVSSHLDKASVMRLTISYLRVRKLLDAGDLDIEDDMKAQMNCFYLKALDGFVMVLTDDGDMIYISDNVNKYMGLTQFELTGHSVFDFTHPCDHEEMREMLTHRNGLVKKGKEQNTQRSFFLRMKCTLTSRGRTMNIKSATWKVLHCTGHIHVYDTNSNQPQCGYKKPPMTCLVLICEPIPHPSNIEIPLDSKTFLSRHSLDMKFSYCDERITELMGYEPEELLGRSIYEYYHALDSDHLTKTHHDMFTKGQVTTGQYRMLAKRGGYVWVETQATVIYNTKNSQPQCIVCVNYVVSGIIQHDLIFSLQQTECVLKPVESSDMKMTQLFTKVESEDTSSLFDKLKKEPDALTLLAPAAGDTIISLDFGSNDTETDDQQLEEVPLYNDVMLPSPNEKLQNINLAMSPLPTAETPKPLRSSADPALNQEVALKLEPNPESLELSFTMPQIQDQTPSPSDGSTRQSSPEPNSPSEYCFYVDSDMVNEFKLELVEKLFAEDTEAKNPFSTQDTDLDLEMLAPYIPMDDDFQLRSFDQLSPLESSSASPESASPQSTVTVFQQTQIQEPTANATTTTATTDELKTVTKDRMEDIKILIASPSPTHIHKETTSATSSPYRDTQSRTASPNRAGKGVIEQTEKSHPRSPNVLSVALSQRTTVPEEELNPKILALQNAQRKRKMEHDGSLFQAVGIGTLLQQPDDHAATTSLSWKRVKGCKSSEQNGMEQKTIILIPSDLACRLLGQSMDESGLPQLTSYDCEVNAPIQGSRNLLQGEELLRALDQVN
Chain of Bile acid receptor (Homo sapiens) (Q96RI1 whole entry, looked up): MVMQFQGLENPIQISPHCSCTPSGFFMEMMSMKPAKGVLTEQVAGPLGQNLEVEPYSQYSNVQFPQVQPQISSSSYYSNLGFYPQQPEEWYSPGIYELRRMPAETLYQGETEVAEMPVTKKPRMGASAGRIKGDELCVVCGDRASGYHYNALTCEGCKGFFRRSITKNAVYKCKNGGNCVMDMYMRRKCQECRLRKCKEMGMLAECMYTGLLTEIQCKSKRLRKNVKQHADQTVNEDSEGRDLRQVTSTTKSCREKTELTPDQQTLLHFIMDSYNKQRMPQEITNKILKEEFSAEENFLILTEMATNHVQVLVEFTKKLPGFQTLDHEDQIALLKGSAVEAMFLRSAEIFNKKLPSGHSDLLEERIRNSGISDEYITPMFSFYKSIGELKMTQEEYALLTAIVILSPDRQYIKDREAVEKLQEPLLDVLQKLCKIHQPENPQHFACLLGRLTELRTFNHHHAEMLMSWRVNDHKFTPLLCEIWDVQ
Chain of Heat shock factor protein 1 (Homo sapiens) (Q00613 whole entry, looked up, the tested form may be a part): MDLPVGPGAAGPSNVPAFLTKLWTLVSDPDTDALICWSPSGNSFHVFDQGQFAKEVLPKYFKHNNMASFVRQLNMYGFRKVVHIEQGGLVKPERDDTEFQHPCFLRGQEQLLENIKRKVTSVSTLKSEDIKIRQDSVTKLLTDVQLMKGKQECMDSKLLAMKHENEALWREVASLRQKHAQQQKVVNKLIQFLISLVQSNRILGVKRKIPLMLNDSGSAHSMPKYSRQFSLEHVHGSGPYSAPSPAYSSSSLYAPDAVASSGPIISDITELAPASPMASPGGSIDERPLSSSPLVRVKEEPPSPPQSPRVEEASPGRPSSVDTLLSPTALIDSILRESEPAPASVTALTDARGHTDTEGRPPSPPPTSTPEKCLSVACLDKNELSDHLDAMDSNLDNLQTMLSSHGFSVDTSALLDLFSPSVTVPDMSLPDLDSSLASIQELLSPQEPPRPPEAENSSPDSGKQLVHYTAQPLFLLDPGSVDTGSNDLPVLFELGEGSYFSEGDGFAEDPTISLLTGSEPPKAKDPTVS

c1cc2c3c(cccc3c1)CC2
not listed: [19] | [20]
inactive: all other assays above

CSC(C)(C)C=NO
not listed: [20]
inactive: all other assays above

Cc1ccc(C(=O)Cl)cc1
not listed: [14]
inactive: all other assays above

CC(C)(C)N(NC(=O)c1ccc(Cl)cc1)C(=O)c1ccccc1
not listed: [14] | [19]
inactive: all other assays above
